The supplement of paper PMC9925115

Test system: FLX1 + dox-induced PRKAR1A G325D
Assay: difference in log2 fold change of viability vs plate median (dox-induced PRKAR1A G325D minus uninduced); higher = compound less effective when PKA is inhibited
Details: concentration: not stated (2 or 5 uM); 5 days
Method: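 For each plate a log2 fold change vs the plate median was derived, and the values without dox were subtracted from those with dox, averaged over three biological replicates.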

| Compound | difference in log2 fold change of viability |
| --- | --- |
| NC1(Cc2ccc(Cl)cc2)CCN(c2ncnc3[nH]ccc23)CC1 | 0.655 |
| C=CC(=O)Nc1cccc(Nc2nc(Nc3ccc(N4CCN(C(C)=O)CC4)cc3OC)ncc2C(F)(F)F)c1 [Rociletinib (CO-1686, AVL-301)] | -0.172 |
| COc1c(C)c(C(=O)c2ccc(N)c(C(=O)O)c2)n2ccccc12 | 0.093 |
| Cc1[nH]c(/C=C2\C(=O)Nc3ccc(S(=O)(=O)Cc4c(Cl)cccc4Cl)cc32)c(C)c1C(=O)N1CCC[C@@H]1CN1CCCC1 | -0.266 |
| C[C@H](Nc1ncnc2nc[nH]c12)c1cc2cccc(Cl)c2c(=O)n1-c1ccccc1 [Duvelisib (IPI-145, INK1197)] | -0.0226 |
| CNC(=O)c1nn(C)c2c1C(C)(C)Cc1cnc(Nc3ccc(N4CCN(C)CC4)cc3)nc1-2 | 0.64 |
| O=C(O)[C@]1(Cc2cccc(Nc3nccs3)n2)CC[C@@H](Oc2cccc(Cl)c2F)CC1 | -0.795 |
| CCN1CCN(Cc2ccc(-c3cc4c(N[C@H](C)c5ccccc5)ncnc4[nH]3)cc2)CC1 | -0.338 |
| CC[C@@H]1C(=O)N(C)c2cnc(Nc3ccc(C(=O)NC4CCN(C)CC4)cc3OC)nc2N1C1CCCC1 | 0.0323 |
| COc1ccc(-c2ccc3ncc4c(c3c2)n(-c2ccc(N3CCNCC3)c(C(F)(F)F)c2)c(=O)n4C)cn1 | 0.174 |
| CC1=C(C(=O)Nc2cc3cn[nH]c3cc2F)C(c2ccc(C(F)(F)F)cc2)CC(=O)N1 (stereo not given) | 0.418 |
| O=C(Nc1cccc(Nc2ncc(Br)c(NCCc3cnc[nH]3)n2)c1)N1CCCC1 | 0.799 |
| Cc1nc(N)sc1-c1ccnc(Nc2ccc(N3CCOCC3)cc2)n1 | 0.455 |
| Nc1ccc(-c2ccc3ncc4ccc(=O)n(-c5cccc(C(F)(F)F)c5)c4c3c2)cn1 [Torin 2] | 0.605 |
| CS(=O)(=O)CCNCc1ccc(-c2ccc3ncnc(Nc4ccc(OCc5cccc(F)c5)c(Cl)c4)c3c2)o1 [Lapatinib] | 0.129 |
| COc1cc2ncnc(Nc3ccc(O)c(Br)c3)c2cc1OC | -0.279 |
| OCCn1cc(-c2cnc3nnn(Cc4ccc5ncccc5c4)c3n2)cn1 | -0.172 |
| CCCCCCCCCCCCc1ccc(S(=O)(=O)Nc2nncs2)cc1 | 0.132 |
| C#Cc1cccc(Nc2ncnc3cc4c(cc23)OCCOCCOCCO4)c1 [Icotinib] | -0.163 |
| CCn1c2ccccc2c2cc(Nc3ccnc(NCCCN4CCOCC4)n3)ccc21 | 0.808 |

| Compound | difference in log2 fold change of viability |
| --- | --- |
| Cc1csc(-c2nnc(Nc3ccc(Oc4ncccc4-c4ccnc(N)n4)cc3)c3ccccc23)c1 | 0.188 |
| CCCNC(=O)Nc1ccc(Oc2ncnc3cc(OC)c(OC)cc23)cc1Cl | -0.22 |
| O=C(O)c1ccc(-c2c[nH]c3ncc(-c4ccccc4)cc23)cc1C1CCCC1 | 0.0725 |
| C[C@@H](Oc1cc(-c2cnn(C3CCNCC3)c2)cnc1N)c1c(Cl)ccc(F)c1Cl | -0.703 |
| CCc1cnn2c(NCc3ccc[n+]([O-])c3)cc(N3CCCC[C@H]3CCO)nc12 | 0.265 |
| CC(C)c1cnn2c(NCc3ccccc3)cc(NCCCCCCN)nc12 | -0.0617 |
| Oc1cc(O)cc(/C=C/c2ccc(O)c(O)c2)c1 [Piceatannol] | -0.236 |
| Fc1cc(-c2cccc3ncc(-c4cnn(C5CCNCC5)c4)nc23)cc(F)c1CN1CCOCC1 | 0.246 |
| CCC(=O)Nc1cccc(Oc2nc(Nc3ccc(N4CCN(C)CC4)cc3OC)ncc2Cl)c1 | -0.831 |
| O=C(Nc1ccc(-c2ccnc(Nc3ccc(N4CCOCC4)cc3)n2)cc1)C1CCCN1 (stereo not given) | 0.201 |
| CC(C)(C)c1ccc(S(=O)(=O)/C=C/C#N)cc1 | 0.145 |
| CCC[C@H](NC(=O)/C(C#N)=C/c1cccc(Br)n1)c1ccccc1 [Degrasyn (WP1130)] | 0.135 |
| CN(C)CCOc1ccc(-c2nc(-c3ccncc3)c(-c3ccc4c(c3)CC/C4=N\O)[nH]2)cc1 | -1.73 |
| CC(C)(O)CC(=O)NCCn1ccc2ncnc(Nc3ccc(Oc4cccc(C(F)(F)F)c4)c(Cl)c3)c21 | -0.173 |
| C=CC(=O)Nc1cccc(Nc2nc(Nc3ccc(Oc4ccnc(C(=O)NC)c4)cc3)ncc2F)c1 | -0.452 |
| Cc1[nH]c(/C=C2\C(=O)Nc3ccc(S(=O)(=O)N(C)c4cccc(Cl)c4)cc32)c(C)c1C(=O)N1CCN(C)CC1 | 0.163 |
| C#Cc1cccc(Nc2ncnc3cc(OC)c(OCCCCCCC(=O)NO)cc23)c1 | -0.131 |
| CN1CCN(c2cccc(Nc3nc4c(-c5ccc(S(C)(=O)=O)cc5)cccn4n3)c2)CC1 | -0.93 |
| CNc1nc(Nc2cnn([C@H]3CCN(C4COC4)C[C@@H]3F)c2Cl)ncc1C(F)(F)F | -0.177 |
| Nc1ncnc2c1c(-c1cnc3[nH]ccc3c1)nn2C1CCCC1 | 0.363 |
